In all, about 5,500 compounds went through this assay and about 2,000 (36%) were called active. Another 18% or so got no clear call; they are omitted. No stated cut-off is given here; in the data, active means normalized growth mostly below about 0.91 (no sharp cut-off); inconclusive means no clear call, values can overlap the other calls; inactive means mostly above about 0.92. The list shows a part of the results.
Experiment: chemical genetic growth profiling, strain panel (AID 1159580);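 further: tested at 20 µM; growth read once vehicle control cultures reached saturation at 30 °C; 1 = growth at the plate median or of vehicle wells; lower values mean less growth of the strain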
Conditions: growth OD

Measured: normalized growth

OCc1ccccc1O[C@@H]1O[C@H](CO)[C@@H](O)[C@H](O)[C@H]1O
inactive: S. cerevisiae deletion strains, locus YJR066W, strain TOR1, active compounds read low 0.94 | S. cerevisiae deletion strains, locus YKL009W, strain mrt4, active compounds read low 1.01 | S. cerevisiae deletion strains, locus YKL068W, active compounds read low 0.98 | S. cerevisiae deletion strains, locus YKL085W, strain MDH1 (second series), active compounds read low 0.973 | S. cerevisiae deletion strains, locus YKL085W, strain MDH1, active compounds read low 0.973 | S. cerevisiae deletion strains, locus YKL160W, strain elf1, active compounds read low 0.993 | S. cerevisiae deletion strains, locus YKL190W, strain CNB1, active compounds read low 0.988 | S. cerevisiae deletion strains, locus YKR001C, strain vps1, active compounds read low 0.985 | S. cerevisiae deletion strains, locus YKR026C, strain gcn3, active compounds read low 1 | S. cerevisiae deletion strains, locus YKR091W, strain srl3, active compounds read low 0.994 | S. cerevisiae deletion strains, locus YLL001W, strain dnm1, active compounds read low 0.975 | S. cerevisiae deletion strains, locus YLL026W, active compounds read low 0.999 | S. cerevisiae deletion strains, locus YLL041C, strain sdh2, active compounds read low 0.991 | S. cerevisiae deletion strains, locus YLR027C, strain aat2, active compounds read low 1 | S. cerevisiae deletion strains, locus YLR039C, strain RIC1, active compounds read low 0.936 | S. cerevisiae deletion strains, locus YLR058C, strain SHM2, active compounds read low 0.978 | S. cerevisiae deletion strains, locus YLR102C, strain apc9, active compounds read low 0.99 | S. cerevisiae deletion strains, locus YLR113W, strain HOG1, active compounds read low 1.01 | S. cerevisiae deletion strains, locus YLR221C, strain rsa3, active compounds read low 0.991 | S. cerevisiae deletion strains, locus YLR258W, strain gsy2, active compounds read low 0.977 | S. cerevisiae deletion strains, locus YLR262C, strain YPT6 (second series), active compounds read low 0.997 | S. cerevisiae deletion strains, locus YLR262C, strain YPT6, active compounds read low 0.929 | S. cerevisiae deletion strains, locus YLR268W, strain sec22, active compounds read low 0.979 | S. cerevisiae deletion strains, locus YLR320W, strain mms22, active compounds read low 0.999 | S. cerevisiae deletion strains, locus YLR330W, strain CHS5, active compounds read low 0.989 | S. cerevisiae deletion strains, locus YLR342W, strain FKS1 (second series), active compounds read low 1.06 | S. cerevisiae deletion strains, locus YLR342W, strain FKS1, active compounds read low 0.995 | S. cerevisiae deletion strains, locus YLR357W, strain rsc2, active compounds read low 1.02 | S. cerevisiae deletion strains, locus YLR370C, strain arc18, active compounds read low 0.98 | S. cerevisiae deletion strains, locus YLR371W, strain rom2, active compounds read low 0.994 | S. cerevisiae deletion strains, locus YLR384C, strain iki3, active compounds read low 0.989 | S. cerevisiae deletion strains, locus YLR418C, strain cdc73, active compounds read low 1.02 | S. cerevisiae deletion strains, locus YML016C, strain PPZ1, active compounds read low 0.988 | S. cerevisiae deletion strains, locus YML032C, strain rad52, active compounds read low 0.993 | S. cerevisiae deletion strains, locus YML120C, strain ndi1, active compounds read low 1 | S. cerevisiae deletion strains, locus YML124C, strain tub3, active compounds read low 0.992 | S. cerevisiae deletion strains, locus YMR058W, strain fet3, active compounds read low 0.999 | S. cerevisiae deletion strains, locus YMR078C, strain ctf18, active compounds read low 0.987 | S. cerevisiae deletion strains, locus YMR125W, strain sto1, active compounds read low 0.976 | S. cerevisiae deletion strains, locus YMR129W, active compounds read low 1 | S. cerevisiae deletion strains, locus YMR205C, strain PFK2, active compounds read low 1.01 | S. cerevisiae deletion strains, locus YMR223W, strain ubp8, active compounds read low 1.05 | S. cerevisiae deletion strains, locus YMR231W, strain pep5, active compounds read low 0.992 | S. cerevisiae deletion strains, locus YMR263W, strain SAP30, active compounds read low 0.992 | S. cerevisiae deletion strains, locus YMR307W, strain GAS1, active compounds read low 1.06 | S. cerevisiae deletion strains, locus YNL067W, strain RPL9B, active compounds read low 0.968 | S. cerevisiae deletion strains, locus YNL071W, strain lat1, active compounds read low 0.999 | S. cerevisiae deletion strains, locus YNL153C, strain GIM3, active compounds read low 0.951 | S. cerevisiae deletion strains, locus YNL183C, strain NPR1, active compounds read low 0.944 | S. cerevisiae deletion strains, locus YNL209W, strain ssb2, active compounds read low 0.974 | S. cerevisiae deletion strains, locus YNL233W, strain BNI4, active compounds read low 0.974 | S. cerevisiae deletion strains, locus YNL248C, strain rpa49, active compounds read low 0.986 | S. cerevisiae deletion strains, locus YNL250W, strain rad50, active compounds read low 0.99 | S. cerevisiae deletion strains, locus YNL271C, strain bni1, active compounds read low 0.98 | S. cerevisiae deletion strains, locus YNL298W, strain CLA4, active compounds read low 0.994 | S. cerevisiae deletion strains, locus YNL307C, strain MCK1, active compounds read low 0.986 | S. cerevisiae deletion strains, locus YNL322C, strain KRE1 (second series), active compounds read low 0.997 | S. cerevisiae deletion strains, locus YNL322C, strain KRE1, active compounds read low 0.991 | S. cerevisiae deletion strains, locus YNR049C, strain mso1, active compounds read low 0.978 | S. cerevisiae deletion strains, locus YNR052C, strain pop2, active compounds read low 0.998 | S. cerevisiae deletion strains, locus YOL006C, strain TOP1, active compounds read low 0.957 | S. cerevisiae deletion strains, locus YOL012C, strain htz1 1.27 | S. cerevisiae deletion strains, locus YOL147C, strain pex11, active compounds read low 1 | S. cerevisiae deletion strains, locus YOR001W, strain rrp6, active compounds read low 0.998 | S. cerevisiae deletion strains, locus YOR061W, strain CKA2, active compounds read low 0.956 | S. cerevisiae deletion strains, locus YOR069W, strain VPS5, active compounds read low 0.995 | S. cerevisiae deletion strains, locus YOR070C, strain gyp1, active compounds read low 0.995 | S. cerevisiae deletion strains, locus YOR080W, strain dia2, active compounds read low 0.991 | S. cerevisiae deletion strains, locus YOR083W, strain WHI5, active compounds read low 0.999 | S. cerevisiae deletion strains, locus YOR106W, strain vam3, active compounds read low 0.977 | S. cerevisiae deletion strains, locus YOR136W, strain idh2, active compounds read low 0.988 | S. cerevisiae deletion strains, locus YOR144C, strain elg1, active compounds read low 0.99 | S. cerevisiae deletion strains, locus YOR184W, strain ser1, active compounds read low 0.991 | S. cerevisiae deletion strains, locus YOR231W, strain MKK1, active compounds read low 1.01 | S. cerevisiae deletion strains, locus YOR265W, strain rbl2, active compounds read low 1 | S. cerevisiae deletion strains, locus YOR270C, strain vph1, active compounds read low 0.918 | S. cerevisiae deletion strains, locus YOR290C, strain snf2, active compounds read low 0.99 | S. cerevisiae deletion strains, locus YOR316C, strain cot1, active compounds read low 0.975 | S. cerevisiae deletion strains, locus YPL051W, strain arl3, active compounds read low 0.98 | S. cerevisiae deletion strains, locus YPL078C, strain atp4, active compounds read low 0.992 | S. cerevisiae deletion strains, locus YPL106C, strain sse1, active compounds read low 0.991 | S. cerevisiae deletion strains, locus YPL240C, strain hsp82, active compounds read low 0.985 | S. cerevisiae deletion strains, locus YPL241C, strain CIN2, active compounds read low 0.994 | S. cerevisiae deletion strains, locus YPL256C, strain CLN2, active compounds read low 1.03 | S. cerevisiae deletion strains, locus YPR119W, strain clb2, active compounds read low 0.98 | S. cerevisiae deletion strains, locus YPR141C, strain kar3, active compounds read low 0.973 | S. cerevisiae deletion strains, locus YPR163C, strain tif3, active compounds read low 0.992 | S. cerevisiae deletion strains, locus YPR167C, strain met16, active compounds read low 0.997 | S. cerevisiae deletion strains, strain wtn01, active compounds read low 1.01 | S. cerevisiae strains, strain wild type, active compounds read low 0.979

— PubChem BioAssay AID1159580 (chemical genetic matrix, 2015)
